Calls of active or inactive are those of the source. How the source made its calls: active means hit-call score of the fitted dose curve at least 0.9, where 1 is the maximum; inactive means score below 0.9.
These molecules were tested on Intercellular Adhesion Molecule 1 (ICAM1), ICAM1 (gene 3383) (assay: BSK_KF3CT_ICAM1: BioMAP Diversity Plus: KF3CT Assay for Intercellular Adhesion Molecule 1 (ICAM1) Biomarker Activity (AID 2283067)). Conditions: primary human keratinocytes with fibroblasts; actives raise or lower the signal.
Experimental: BSK_KF3CT is a cell-based, multiplexed-readout assay that uses keratinocytes and foreskin fibroblasts, a human skin primary cell co-culture, with measurements taken at 24 hours after chemical dosing in a 96-well plate.BSK_KF3CT_ICAM1 is an assay component measured in the BSK_KF3CT assay. It measures ICAM-1 antibody related to regulation of gene expression using ELISA technology.Data from the assay component BSK_KF3CT_ICAM1 was analyzed into 1 assay endpoint. This assay endpoint, BSK_KF3CT_ICAM1, was analyzed with bidirectional fitting relative to DMSO as the negative control and baseline of activity. Using a type of binding reporter, gain or loss-of-signal activity can be used to understand changes in the signaling as they relate to the gene ICAM1. Furthermore, this assay endpoint can be referred to as a primary readout, because this assay has produced multiple assay endpoints where this one serves a signaling function. To generalize the intended target to other relatable targets, this assay endpoint is annotated to the cell adhesion molecules intended target family, where the subfamily is Immunoglobulin CAM.
The levels of cell surface (or secreted, indicated by the prefix "s") biomarker endpoints were measured by ELISA. Overt cytotoxicity to cells in confluent adherent cultures (all systems other than the BT system) was assessed by measuring total protein levels using sulforhodamine B (SRB) staining in parallel cultures at the time of biomarker measurements, indicated as SRB endpoints. For proliferation assays for adherent cell types, individual cell types are cultured at sub-confluence and relative cell numbers quantified by SRB staining at time points optimized for each system (48 h: 3C and CASM3C systems; 72 h: BT and HDF3CGF systems; 96 h: SAg system). SRB was performed by staining cells with 0.1% SRB after fixation with 10% TCA and reading wells at 560 nm.Viability and proliferation of PBMC (T cells) was quantified by Alamar Blue reduction for the SAg and BT systems. For PBMC viability (referred to as PBMC Cytotoxicity within the assay endpoint names), cells were plated (75,000/well in a 96-well plate) and then chemical samples added for 1 h before addition of activators, SEB and TSST-1 (20 ng/mL final concentration each). Cells were incubated for 90 h. Then, Alamar Blue (20 uL/well) (Invitrogen, Cat DAL1100) was added for 6 h, and the plates were read with a fluorescence microplate reader at 546/580 nm (excitation/emission). For PBMC proliferation, cells were plated and activated as above but incubated for only 16 h prior to addition of Alamar Blue. Plates were read after 6 h.
With `CC(C)(C)c1ccccc1O` the outcome was “inactive”.
In the case of `COc1ccccc1N`, the outcome is reported as “inactive”.
In the case of `Cc1ccc2nc3sc(=O)sc3nc2c1`, the AC50 is reported as 3.16 µM (active).
`Cc1cc(C(C)(C)c2ccc(O)c(C)c2)ccc1O` was tested, and the outcome was “inactive”.
`C#CCOC(=O)/C=C(C)/C=C/CC(C)CCCC(C)C` (stereo not given) was tested, and the outcome was “inactive”.
`N#CCCC(Br)(C#N)CBr` (stereo not given) was tested, and the AC50 was 26.8 µM (active).
For `Oc1cccc(-c2ccccc2)c1`, the outcome was “inactive”.
In the case of `CCOC(=O)C(SP(=S)(OC)OC)c1ccccc1` (stereo not given), the outcome is reported as “inactive”.
With `CCCCOC(=O)COC(=O)c1ccccc1C(=O)OCCCC` the outcome was “inactive”.
With `CC(C)N(C(=O)CCl)c1ccccc1` the AC50 was 28.5 µM (active).
`CC(C=O)Cc1ccc2c(c1)OCO2` (stereo not given) was tested, and the outcome was “inactive”.
In the case of `CCOP(=O)(OCC)SCCSCC`, the outcome is reported as “inactive”.
`CCOC(=O)CCN(SN(C)C(=O)Oc1cccc2c1OC(C)(C)C2)C(C)C` was tested, and the outcome was “inactive”.
With `CCOC(=O)CC(=O)CCl` the outcome was “inactive”.
`CCOP(=O)(OCC)OC(=CCl)c1ccc(Cl)cc1Cl` was tested, and the outcome was “inactive”.
For `CCCCN(CCCC)C(=S)[S-].CCCCN(CCCC)C(=S)[S-].[Ni+2]`, the outcome was “inactive”.
With `C[C@]12CC[C@@H](O)C[C@@H]1CC[C@@H]1[C@@H]2CC[C@]2(C)C(=O)CC[C@@H]12` the outcome was “inactive”.
In the case of `Cc1cc(C)cc(C)c1`, the outcome is reported as “inactive”.
`O=S(=O)(c1ccc(Cl)cc1)c1cc(Cl)c(Cl)cc1Cl` was tested, and the outcome was “inactive”.
In the case of `[Cl][Sn]([c]1ccccc1)([c]1ccccc1)[c]1ccccc1`, the AC50 is reported as 0.334 µM (active).
For `Nc1c(Oc2ccccc2)cc(O)c2c1C(=O)c1ccccc1C2=O`, the outcome was “inactive”.
In the case of `CN(C)C(=S)S`, the outcome is reported as “inactive”.
In the case of `Cc1cccc(OP(=O)(Oc2cccc(C)c2)Oc2cccc(C)c2)c1`, the outcome is reported as “inactive”.
With `O=c1oc2ccccc2c(O)c1C(CC(O)c1ccc(-c2ccc(Br)cc2)cc1)c1ccccc1` (stereo not given) the AC50 was 5.92 µM (active).
For `Clc1cccc(Cl)c1Cl`, the outcome was “inactive”.
For `N#Cc1cccnc1`, the outcome was “inactive”.
For `CC(C)O.CC(C)O.OCCN(CCO)CCO.OCCN(CCO)CCO.[Ti]`, the outcome was “inactive”.
In the case of `CC1(C)[C@H](C(=O)O[C@H](C#N)c2cccc(Oc3ccccc3)c2)[C@@H]1/C=C(\Cl)C(F)(F)F`, the outcome is reported as “inactive”.
With `CC(C)(C)c1cc([N+](=O)[O-])cc(C(C)(C)C)c1O` the outcome was “inactive”.
In the case of `O=C(O)COc1cc(Cl)c(Cl)cc1Cl`, the outcome is reported as “inactive”.
With `O=C(N[C@H]1CN2CCC1CC2)c1ccc2c(c1)OCCO2` the outcome was “inactive”.
For `O=[N+]([O-])c1ccc(Nc2ccccc2)cc1`, the outcome was “inactive”.
In the case of `Cc1cc(Cl)ccc1N`, the outcome is reported as “inactive”.
For `Nc1ccc(N)cc1`, the outcome was “inactive”.
`O=S(=O)(C(Cl)(Cl)Cl)C(Cl)(Cl)Cl` was tested, and the AC50 was 2.15 µM (active).
For `CCN(CC)C(=O)C(Cl)=C(C)OP(=O)(OC)OC`, the outcome was “inactive”.
In the case of `Cc1ccc(OP(=O)(Oc2ccc(C)cc2C)Oc2ccc(C)cc2C)c(C)c1`, the outcome is reported as “inactive”.
With `CCOP(=S)(OCC)SCS(=O)(=O)C(C)(C)C` the outcome was “inactive”.
For `CCCCCCCCCCCCN(C)C`, the outcome was “inactive”.
In the case of `Cc1c([N+](=O)[O-])c(C)c([N+](=O)[O-])c(C(C)(C)C)c1[N+](=O)[O-]`, the outcome is reported as “inactive”.

From PubChem BioAssay (EPA / NIEHS)
